Results from PubChem BioAssay AID1117319 (Southern Research Institute, 2015).
Several values for one entry are separate records, joined by “and”; a condition that tells them apart may be missing. Identical values can stand only once. Screen size: about 260,000 compounds; about 1,500 (0.58%) were called active. Not shown: some 5% with an inconclusive outcome.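 How the source made its calls: active means inhibition above a set limit at one or more doses, reproduced on every date tested; inconclusive means results disagree between test dates, or hit never tested in dose response; inactive means the rest.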 A selection follows. Entries with a potency or affinity are not part of this list.

Molecular target: Virion infectivity factor (Human immunodeficiency virus type 1 group M subtype B (isolate BH10)) + Virion infectivity factor (Human immunodeficiency virus type 1 group M subtype B (isolate BRU/LAI)) + Virion infectivity factor (Human immunodeficiency virus type 1 group M subtype B (isolate PCV12)) + Virion infectivity factor (Human immunodeficiency virus type 1 group M subtype B (isolate HXB2)) + DNA dC->dU-editing enzyme APOBEC-3G (Homo sapiens) (UniProt P69720+P69721+P69722+P69723+Q9HC16)
Test: HIV-1 Vif–A3G interaction blockers – biochemical, TR-FRET, GST-Vif 1-94, biotin-A3G peptide, dose response retest, primary screen (AID 1117319);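 further: Vif residues 1-94 fused to GST binding biotinylated APOBEC3G peptide 110-148; 0% = full assay without inhibitor and 100% = GST in place of GST-Vif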
Details: TR-FRET GST-Vif / biotin-A3G peptide binding; stronger effect = higher value

inhibition, inactive:
CCN(CC(=O)Nc1ccc(OC)cc1)C(=O)c1ccc2c(=O)n3c(nc2c1)CCC3 -5.14%, O=C1/C(=C/c2ccco2)N=C(N2CCCCC2)N1c1ccccc1 23.7%, CN(C)/C=C1\NC(=S)N(c2ccccc2)C1=O -8.51%, O=C1/C(=C\c2cccnc2)SC(=S)N1c1ccc(F)cc1 1.49%, CCOc1cccc(/C=C2\NC(=S)N(c3ccccc3)C2=O)c1O 8.76%, O=C1C(Cc2ccccc2)NC(=S)N1c1ccccc1 (configuration not stated) -3.85%, CC1CNC(=S)N(c2ccc(F)cc2)C1=O (configuration not stated) -6.26%, Cc1ccc2c(C)c(C(=O)NCCc3ccco3)oc2c1C -1.77%, CN(CC(=O)Nc1ccc(Cl)c(C(F)(F)F)c1)C(=O)c1cc(=O)[nH]c2ccccc12 1.56%, Cc1ccc(C(=O)CCC(=O)Nc2ccc(C)cn2)cc1 -9.87%, Cc1ccnc(NC(=O)CCC(=O)N(CC(=O)NCc2ccccc2)c2ccc3c(c2)OCO3)c1 12.1%, Cc1cc(C)nc(SCc2cc(=O)c(OC(=O)c3ccc(Cl)c([N+](=O)[O-])c3)co2)n1 31.3%, CN(c1ccc(C(=O)Nc2ccc(Cl)cn2)cc1)S(=O)(=O)c1ccccc1 18.3%, CN(C1=C(NC(=O)c2ccccc2)C(=O)c2ccccc2C1=O)C1CCS(=O)(=O)C1 (configuration not stated) 23.9%, Fc1cccc(NC(=S)N2CCCCC2)c1 1.92%, Cc1ccc(CC(NC(=O)c2ccccc2)C(=O)N2CCCC2C(=O)O)cc1 (configuration not stated) -0.14%, O=C(O/N=C1\CCS(=O)(=O)c2sccc21)C1CC1 -8.69%, O=C1C(Cl)=C(NCCc2ccccc2)C(=O)c2ccccc21 14.2%, Nc1c(Cl)cc2c(c1Oc1ccccc1)C(=O)c1ccccc1C2=O 7.9%, Cc1ccc(NS(=O)(=O)c2ccc(C(=O)N3CCCC(C(F)(F)F)C3)cc2)cc1 (configuration not stated) -6.68%, O=C1/C(=C/c2ccccn2)SC(=S)N1c1cccc(O)c1 1.67%, O=C(COc1ccccc1F)Nc1ccc2[nH]c(=O)[nH]c2c1 -2.63%, COC(=O)c1cc(NC(=O)c2cc(-c3ccc(Cl)cc3)oc2C(F)(F)F)ccc1N1CCOCC1 -11.7%, CSCCC(NC(=O)/C(=C/c1ccco1)NC(=O)c1ccc(Br)o1)C(=O)O (configuration not stated) 13.7%, CC(C)C(NC(=O)/C(=C/c1ccco1)NC(=O)c1ccc(Br)o1)C(=O)O (configuration not stated) 25.7%, COc1cc(/C(O)=C(\C#N)c2nc3ccccc3[nH]2)cc(OC)c1OC 3.24%, Cc1ccc(Cl)cc1N1CCN(C(=O)COc2ccc(S(=O)(=O)NC(C)C)cc2)CC1 6.57%, O=C(COc1ccc2c(c1)CCC2)N1CCN(c2ccc(F)cc2)CC1 4.96%, Cc1cc(C)n(CC(O)COc2ccccc2[N+](=O)[O-])n1 (configuration not stated) 10.6%, N#CC1=C(N)Oc2c(oc(CO)cc2=O)C1c1cccs1 (configuration not stated) 26.6%, COc1ccc(C2C(C#N)=C(N)Oc3c2oc(CO)cc3=O)cc1 (configuration not stated) -2.28%, O=C(OCC(=O)N1CCc2ccccc21)c1ccccn1 -3.08%, Cc1ccc(S(=O)(=O)N2CCOCC2)cc1C(=O)NC1CCCCC1 1.31%, CCOC(=O)c1sc2nc(CC(=O)OC)nc(NCc3ccc(Cl)cc3)c2c1C -0.39% and -4.73%, CCOC(=O)c1sc2nc(CC(=O)OC)nc(NCc3ccc(F)cc3)c2c1C -3.02%, CC(Oc1cccc(Cl)c1)C(=O)NNC(=O)c1cccnc1 (configuration not stated) -4.59%, COC(=O)c1ccc(N)cc1O -0.17%, COC(=O)c1ccc(C(=O)OC)c(=O)[nH]1 0.04%, Cc1nc2nc(-c3ccccc3)[nH]n2c(=O)c1C 21.8%, Cn1c(=O)c2c(-c3ccccc3)n(Cc3ccccn3)cc2n(C)c1=O -0.87%, CC(=O)Nc1ccc(N2C(=O)CC(Sc3nc(C)cc(C)n3)C2=O)cc1 (configuration not stated) 2.02%, CN(C)S(=O)(=O)c1ccc(N2CCCC2)c(C(=O)Nc2ccc(N3CCOCC3)cc2)c1 -0.06%, CC(=O)NCCc1ccc(C(=O)COC(=O)c2cccn2C)cc1 -0.53%, O=C(N/N=C/c1ccc(Cl)cc1Cl)C1CCN(c2ncc(C(F)(F)F)cc2Cl)CC1 0.03%, COc1ccc(NC(=O)/C=C/c2cc(Br)ccc2OC)cc1 -0.44%, COc1ccc(C(=O)/C=C/c2ccc(OC)cc2OC)c(O)c1 -6.99%, COc1cccc(/C=C/C(=O)c2ccc3c(c2)OCCO3)c1OC -6.76%, NNC(=O)/C=C/c1ccc(Cl)cc1Cl -9.79%, CN(C)/C=C/C(=O)/C=C/c1ccc(Cl)cc1Cl 0.37%, COc1ccc(/C=C/C(=O)c2ccccc2)c(OC)c1 2.19%, COc1ccc(OC)c(/C=C/C(=O)c2ccc(Cl)cc2)c1 -4.03%, COc1cccc(/C=C/C(=O)c2cccc([N+](=O)[O-])c2)c1OC -0.4%, Cn1c(=O)c2c(nc(CN3CCN(Cc4ccccc4)CC3)n2Cc2ccc(F)cc2)n(C)c1=O 8.38%, COc1cccc(CNC(=O)CCc2nc3cc(S(=O)(=O)N4CCOCC4)ccc3n2C)c1 -1.52%, COc1ccc(-c2nnc(SCC(=O)c3ccc[nH]3)o2)cc1 0.99%, O=C(Oc1ccccc1-c1nnco1)c1ccc(Cl)cc1 5.13%, COc1ccc(C=CC(=O)c2cc(O)ccc2O)cc1 -0.99%, COc1ccccc1/C=C/C(=O)c1ccccc1 3.38%, COc1ccc(/C=C/C(=O)c2ccc(OC)cc2OC)cc1 -1.1%, COc1ccccc1C=CC(=O)C=Cc1ccccc1OC 7.01%, Cc1nc(C(=O)N/N=C/c2[nH]ncc2Br)cs1 8.49%, COc1ccc(O)c(C(=O)c2cnn(S(=O)(=O)c3ccc(C)cc3)c2)c1 4.82%, CC1(C)CN(c2ccccc2)N(Cc2ccc(F)cc2)C1=O -1.71%, NC(=O)C1(C(=O)O)OC1(c1ccc(Cl)cc1)c1ccccc1Cl (configuration not stated) 5.1%, CCOc1ccc(NC(=O)c2ccc3c(SCC(=O)O)c4c(nc3c2)CCCC4)cc1 2.98%, COc1cc(NC(=O)c2ccc3c(SCC(=O)O)c4c(nc3c2)CCC4)cc(OC)c1OC 22.2%, CCN(CC)CCCNC(=O)c1ccc2c(SCC(=O)O)c3c(nc2c1)CCC3 27.5%, CC(C)CCNC(=O)c1ccc2c(SCC(=O)O)c3c(nc2c1)CCCC3 25.7%, CN1CCN(C(=O)c2ccc(CN3CCOCC3)cc2)CC1 -3.34%, Cc1cc(NS(=O)(=O)c2ccc(NC(=O)CSc3nnc(-c4ccco4)n3C)cc2)nc(C)n1 2.91%, O=C(Nc1ccccc1Cl)Nc1ccnn1C1CCN(C(=O)c2cscn2)CC1 5.94%, C=CCn1c(SCC(=O)NC2CC2)nc2ccccc2c1=O 1.47%, O=C(/C=C/Nc1ccc(Oc2ccccc2)cc1)c1ccco1 12.6%, O=C(/C=C/Nc1ccc(F)cc1)c1ccco1 10.5%, NS(=O)(=O)c1ccc(NC(=O)C2CCCN(S(=O)(=O)c3ccc(F)cc3)C2)cc1 (configuration not stated) -11.9%, COc1cccc(N(CC(=O)NCc2cccnc2)S(C)(=O)=O)c1 -2.81%, Cc1ccc(N(CC(=O)NCc2cccnc2)S(C)(=O)=O)cc1C -4.47%, CN1CCN(c2ccccc2NC(=O)c2ccc(Br)o2)CC1 0.41%, O=C(Nc1ccccc1N1CCOCC1)c1ccc(Br)o1 7.09%, O=C(O)c1cc(-c2ccc(N3CCOCC3)cc2)nn1-c1ccc(F)cc1 18.4%, Cn1cnc(S(=O)(=O)N2CCc3ccccc32)c1 3.79%, c1cc2c3c(cccc3c1)NC1(CCCCC1)N2 10.4%, c1cc2c3c(cccc3c1)NC1(CCCC1)N2 2.08%, Cc1cc(=O)[nH]c(SCCCOc2ccc3c(c2)CCC3)n1 -0.15%, CCn1nnnc1SCC(=O)NCc1ccco1 21.2%, CC(C)n1nnnc1SCC(=O)NCc1ccco1 20%, CCn1c(SCC(=O)NC(=O)NCc2ccco2)nnc1-c1cccs1 -5.61%, Cn1c(SCC(=O)NCc2ccco2)nnc1-c1cccs1 -8.22%, Clc1ccccc1Cc1noc(CN2CCCCC2c2ccccn2)n1 (configuration not stated) 2.88%, COc1cccc(OCc2nnc(SCC(=O)N3c4ccccc4Sc4ccc(Cl)cc43)o2)c1 8.84%, O=C(CN(C(=O)Cn1nnc(-c2ccc(F)cc2)n1)c1cnc2ccccc2c1)NCC1CCCO1 (configuration not stated) -11.4%, Cc1cc(=O)n2[nH]c(-c3sccc3-n3c(C)ccc3C)cc2n1 -3.07%, Cc1cc(C)n2nc(-c3ccsc3-n3c(C)ccc3C)cc2n1 16.4%, O=C(c1ccccc1)c1n[nH]c(-c2ccccc2)cc1=O 0.47%, CCOC(=O)N1CCC(NC(=O)c2cnn3cccnc23)CC1 -2.64%, O=C(O)CCCC(=O)Nc1c(F)c(F)c(F)c(F)c1F 3.4%, O=C(CCSCCC(=O)Nc1c(F)c(F)c(F)c(F)c1F)Nc1c(F)c(F)c(F)c(F)c1F -9.21%
